A selection: hits, their analogues and other compounds. The true share with any hit is near 3.2%.
APOBEC3G inh – inhibitors of human APOBEC3G DNA deaminase. inhibition, % at 20 µM. Q9HC16. recombinant A3G, ssDNA deamination FAM/TAMRA fluorescence. 330,000 compounds, 0.28% hits. AID 493012;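 active = inhibition of at least 40% at 20 µM, with no more than 30% in the related APOBEC3A deaminase screen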
Target sequence (Q9HC16 whole entry, looked up): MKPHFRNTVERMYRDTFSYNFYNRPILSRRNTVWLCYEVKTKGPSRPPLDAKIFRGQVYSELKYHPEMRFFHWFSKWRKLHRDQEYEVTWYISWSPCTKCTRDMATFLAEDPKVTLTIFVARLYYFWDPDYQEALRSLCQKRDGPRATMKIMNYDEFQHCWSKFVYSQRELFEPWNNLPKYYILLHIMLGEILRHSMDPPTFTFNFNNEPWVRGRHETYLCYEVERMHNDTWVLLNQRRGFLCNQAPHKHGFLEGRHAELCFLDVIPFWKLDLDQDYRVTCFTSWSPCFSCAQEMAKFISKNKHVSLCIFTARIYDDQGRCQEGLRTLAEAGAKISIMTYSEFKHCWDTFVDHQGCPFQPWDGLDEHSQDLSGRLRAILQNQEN
NTR1 agonist – activates human neurotensin receptor 1 | NTR1-U2OS beta-arrestin-GFP spot imaging, agonist mode | activation, % at 20 µM | AID 493036 | P30989 | 330,000 compounds, 0.17% hits;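 active = activation at or above 40% of the spot to cytoplasm intensity ratio, with at least 20 cells analyzed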
A3A deaminase – human APOBEC3A DNA deaminase inhibition; recombinant A3A, FAM/TAMRA ssDNA deamination fluorescence; P31941; inhibition, % at 20 µM; AID 493011; 330,000 compounds, 0.41% hits;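 active = at least 40% inhibition at 20 µM here, with at most 30% in a related deaminase screen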
AHR activator – activators of human aryl hydrocarbon receptor. 320,000 compounds, 2.5% hits. activation, % at 5 µM. AHR-responsive luciferase reporter cells, luminescence; in the data active = activation above about 47%
Each line names hits and unclear results; the compound was inactive in the other large screens.

COc1ccc(-c2nc(C#N)c(NCCCn3ccnc3)o2)cc1OC	AHR activator 70
O=C(Cn1nnc(-c2ccccc2NC(=O)c2ccccc2F)n1)NC1CCCC1	none
CC(C)c1nnc(NC(=O)c2sc3ccccc3c2Cl)s1	AHR activator 71
O=C(CC1C(=O)NCCN1Cc1c(F)cccc1Cl)NCCCN1CCCC1=O (stereo not drawn)	none
COc1ccc(/C=N/Nc2cc(C)nc(N3CCOCC3)n2)cc1OC	AHR activator 50
CCN(CC)S(=O)(=O)c1cc(NC(=O)C2CSC3(C)CCC(=O)N23)ccc1C (stereo not drawn)	none
CC1=NN(c2ccccc2)C(=O)C1N=Nc1ccc(N)cc1 (stereo not drawn)	AHR activator 49
Cn1ncc(Cl)c1C(=O)Nc1cc(C(F)(F)F)ccc1F	AHR activator 77.8
O=C(NC1CCCCC1)c1ccc(CS(=O)Cc2ccc(Cl)cc2)o1 (stereo not drawn)	none
COc1cc2c(cc1OC)CN(C(=S)NC(=O)c1ccccc1)CC2	none
Cc1ccc(C)c(C(=O)Nc2c(C(N)=O)oc3ccccc23)c1	none
CCOC(=O)c1c(C)[nH]c2ccc(O)cc12	AHR activator 65
CCCN(CC(=O)Nc1ccccc1C)C(=O)CCl	none
Cc1cc(Nc2ncc(Cl)cc2Cl)n[nH]1	AHR activator 54.4
CCn1nc(C)c(CN2CCCC(CNS(=O)(=O)c3ccc(OC)cc3)C2)c1C (stereo not drawn)	none
O=C(O)c1cc(-c2ccc(/C=N/Nc3ccc(Cl)cc3)o2)ccc1Cl	AHR activator 71
COc1ccc2nc(C)cc(N/N=C/c3cccc(OC)c3O)c2c1	NTR1 agonist 41, AHR activator 111
Cc1cc(C)cc(NC(=O)CCc2nc3sc4c(c3c(=O)[nH]2)CCCC4)c1	AHR activator 59
COc1ccccc1/C=N/Nc1cc(C)nc(N2CCOCC2)n1	AHR activator 51
Cc1cc(O)c(Sc2ncn[nH]2)cc1NS(=O)(=O)c1ccc(Cl)cc1	none
O=C(Nc1nccs1)c1ccc2nccnc2c1	AHR activator 53
N#Cc1nc(COc2ccccc2F)oc1NCCCn1ccnc1	AHR activator 71
CC(C)(C)NC(=O)c1cc(-c2ccc3c(c2)OCO3)nc2ccccc12	AHR activator 70
O=C(Nc1nnc(SCc2cccnc2)s1)C1CC(=O)N(c2ccccc2)C1 (stereo not drawn)	none
O=C(Nc1nc2ccc(Cl)cc2s1)c1ccc(Br)o1	none
O=C(NNc1nc2cc3c(cc2s1)OCO3)c1ccc(F)cc1	AHR activator 60
Cc1nc(NC(C)C)c2cnn(CCc3ccccc3)c2n1	AHR activator 59
Cc1ccc(Nc2ncnc(-n3cccc3)n2)cc1Cl	AHR activator 58
CCCc1nc2oc3ccccc3c(=O)c2c(=O)n1-c1ccccc1	AHR activator 100
COc1ccc(OC)c(NC(=O)c2ccc(-c3cccs3)cc2)c1	AHR activator 76
Cc1cccc(NC(=O)CSCC(=O)NNC(=O)c2ccoc2C)c1	none
CCCc1nn(C)c(C(=O)Nc2ccc(CC)cc2)c1Cl	none
COc1cc(C#Cc2c(-c3cncn3C)n(C)c3ccc(-c4cc(OC)c(OC)c(OC)c4)cc23)cc(OC)c1	none
CCOC(=O)C1=Nc2ccccc2C1=[N+]=[N-]	AHR activator 66.2
CC(=O)N/C(=C/c1ccc2c(c1)OCO2)C(=O)NCc1ccccc1	none
COc1ccccc1-c1sc2ccccc2c1-c1ccc2c(c1)OCO2	none
COc1ccc(-c2nc(-c3cccs3)c(-c3cccs3)[nH]2)cc1OC	AHR activator 50
Cc1ccccc1-c1nc(-c2ccccn2)no1	none
COc1ccc([N+](=O)[O-])cc1C(=O)Nc1ccc(Cc2ccncc2)cc1	AHR activator 72
O=C(CN1CCCC1)Nc1c2c(nc3ccccc13)N(Cc1ccccc1)CC2	AHR activator 71
COc1ccc(OC)c(CNc2ccc3c(c2)nc(C)n3C)c1	none
Cc1ccc(Oc2ncccc2N)c2c1CCC2	none
COc1cccc(C(=O)N2CCN(c3ccccn3)CC2)c1	none
O=C(Nc1nccs1)c1cncc(Br)c1	AHR activator 56
CCCNc1nc(C)nc2c1cnn2CCc1ccccc1	AHR activator 68
c1ccc2c(c1)Nc1cc3ccccc3cc1S2	AHR activator 60
Cn1c(=O)c2[nH]c(N=NNc3ccccc3F)nc2n(C)c1=O	none
COc1ccc(-c2noc3c2-c2nc(-c4cccc(C)c4)sc2CC3)cc1	none
COc1ccc(C(=O)N/C(=C\c2cn(C)c3ccccc23)C(=O)NCCCn2ccnc2)cc1	none
O=C(NC(=S)Nc1cc([N+](=O)[O-])ccc1Cl)c1ccccc1	AHR activator 71
Cc1cc(/C=C2/NC(=O)N(Cc3ccccc3F)C2=O)c(C)n1C	AHR activator 76
